# Reference: PubChem BioAssay
# Calls of active or inactive are those of the source. Unless noted, how the calls were made is not given here.
# How the values were obtained:
# [1] = anti-His antibody binders, primary screen, artefact control for SMM control protein annotation, biochemical, small-molecule microarray, 635 nm fluorescence (AID 1128); settings: anti-His Alexa647 antibody binding, higher = more signal;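 further: score merges feature fluorescence with signal-to-noise for each printed compound spot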
# [2] = tested on: Human papillomavirus type 1a E7 protein (residues 1-88); assay: HPV1a E7 small-molecule binders, primary screen, biochemical, small-molecule microarray, residues 1-88, 635 nm (AID 1129); settings: small-molecule microarray binding, fluorescence 635 nm; higher = more signal
# [3] = target: Focal adhesion kinase 1 (Homo sapiens) (UniProt Q05397); assay: small-molecule microarray binders of FAK, primary screen, biochemical, 635/667 nm fluorescence, BSA, DTT (AID 1130); settings: PTK2 binding, 635 nm fluorescence, higher = more signal;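 further: composite of spot emission at 667 nm and signal to noise over triplicate slides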
# [4] = tested on: Fibrinogen (Alexa647-labelled); assay: fibrinogen binders on compound microarrays, profiling panel, artefact control for SMM control-protein annotation, biochemical, small-molecule microarray, 635/667 nm fluorescence (AID 1131); settings: fibrinogen-A647 binding fluorescence, higher = more signal;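 further: z-score merges 667 nm fluorescence with per-spot signal-to-noise over triplicate slides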
# [5] = target: Follistatin (Homo sapiens) (UniProt P19883); assay: follistatin binders on small-molecule microarrays, primary screen, biochemical, small-molecule microarray, 635/667 nm fluorescence (AID 1132); settings: FST binding, 635 nm fluorescence, higher = more signal
# [6] = target: Fibroblast growth factor 2 (Homo sapiens) (UniProt P09038); assay: FGF2 binders on small-molecule microarrays, primary screen, biochemical, small-molecule microarray, 635/667 nm fluorescence (AID 1133); settings: small-molecule microarray binding, FGF2, fluorescence 635/667; higher = more signal
# [7] = mitochondrial membrane potential change in A549 cells, profiling panel, cell-based, JC-1 fluorescence, basal, 24 h, 100 nL (AID 1138); settings: higher = more signal;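 further: A549 lung adenocarcinoma cells under basal conditions with no added stimulus; test concentration not given here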
# [8] = tested on: Lefty1; assay: Lefty1 binders on small-molecule microarrays, primary screen, biochemical, small-molecule microarray, 635/667 nm fluorescence (AID 1139); settings: small-molecule microarray binding, fluorescence 635/667; higher = more signal
# [9] = tested on: wheat germ agglutinin (Triticum aestivum), Alexa647-labelled; assay: wheat germ agglutinin binders on compound microarrays, profiling panel, artefact control for SMM control-protein annotation, biochemical, small-molecule microarray, 635/667 nm fluorescence (AID 1140); settings: WGA-A647 binding, 635 nm fluorescence, higher = more signal;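 further: score merges 667 nm feature emission with signal to noise over triplicate slides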
# [10] = target: Luciferin 4-monooxygenase (Photinus pyralis) (UniProt P08659); assay: firefly luciferase enzyme inhibitors, primary screen, biochemical, luminescence, purified enzyme, 2006 set (AID 1141); settings: SteadyGlo luminescence, 30 min, higher = more signal, called active from +8 up or from −8 down;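 further: cell-free assay with purified firefly luciferase at 100 ng per well in PBS; test concentration not given here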
# [11] = tested on: Wnt5a (protein binding on small-molecule microarray); assay: Wnt5a binders on small-molecule microarray, primary screen, biophysical, 635/667 nm fluorescence (AID 1142); settings: 635 nm fluorescence, higher = more signal;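 further: fluorescence read at 667 nm with signal to noise per printed feature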
# [12] = cell viability in Huh7 cells, primary screen, cytotoxicity control for HCV replication inhibitor project, CellTiter-Glo luminescence, basal, 48 h (AID 1143); settings: Huh7 HCV replicon, higher = more signal, called active from +8 up or from −8 down;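 further: Huh7 hepatoma cells carrying a hepatitis C replication reporter with no stimulus; test concentration not given here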
# [13] = P. aeruginosa biofilm formation inhibitors, primary screen, PAO1 strain, BacTiter-Glo luminescence, LB-PBS (AID 1144); settings: 12 h, higher = more signal
# [14] = CREB reporter modulators without forskolin, primary screen, cell-based, PC12, CRE-LacZ reporter, unstimulated (AID 1145); settings: no forskolin, luminescence, 4.5 h, higher = more signal, called active from +8 up or from −8 down
# [15] = CREB reporter modulators under forskolin, primary screen, cell-based, PC12, CRE-LacZ reporter, forskolin-stimulated (AID 1146); settings: luminescence, 4.5 h, higher = more signal, called active from +8 up or from −8 down;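 further: PC12 cells with 6xCRE LacZ reporter stimulated by forskolin 10 µM; beta-galactosidase reporter signal reflecting CREB driven transcription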
# [16] = target: Streptavidin (Streptomyces avidinii) (UniProt P22629); assay: streptavidin binders on small-molecule microarray, primary screen, artefact control for SMM compound annotation, biophysical, 635/667 nm fluorescence (AID 1147); settings: streptavidin binding, higher = more signal;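 further: signal reflects streptavidin binding to arrayed compounds as a control protein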
# [17] = small-molecule binders of probe aInhba, primary screen, biochemical, small-molecule microarray, 635/667 nm fluorescence (AID 1148); settings: higher = more signal;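 further: score merges 667nm spot fluorescence with signal-to-noise for antibody binding to printed compounds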
# [18] = target: Torsin-1A (Homo sapiens) (UniProt O14656); assay: torsin A binders from cell lysate, primary screen, small-molecule microarray, wild-type, 635/667 nm (AID 1149); settings: COS7 hTOR1A-WT lysate, 635 nm fluorescence, higher = more signal
# [19] = target: Torsin-1A (Homo sapiens) (UniProt O14656); assay: small-molecule binders of mutant TOR1A in lysate, primary screen, cell lysate, small-molecule microarray, COS7 lysate, 635/667 nm fluorescence (AID 1150); settings: COS7 hTOR1A mutant lysate, 635 nm fluorescence, higher = more signal;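 further: score pools 667 nm emission and signal to noise measuring lysate protein binding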
# [20] = tested on: Sonic hedgehog protein (Shh); assay: small-molecule binders of Shh protein, primary screen, biochemical, small-molecule microarray, 635/667 nm fluorescence (AID 1151); settings: small-molecule microarray binding, 635 nm fluorescence; higher = more signal;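 further: Shh protein binding to compounds spotted on small-molecule microarray slides; score combines spot fluorescence intensity with signal-to-noise across triplicate slides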
# Torsin-1A (Homo sapiens), sequence (O14656 whole entry, looked up): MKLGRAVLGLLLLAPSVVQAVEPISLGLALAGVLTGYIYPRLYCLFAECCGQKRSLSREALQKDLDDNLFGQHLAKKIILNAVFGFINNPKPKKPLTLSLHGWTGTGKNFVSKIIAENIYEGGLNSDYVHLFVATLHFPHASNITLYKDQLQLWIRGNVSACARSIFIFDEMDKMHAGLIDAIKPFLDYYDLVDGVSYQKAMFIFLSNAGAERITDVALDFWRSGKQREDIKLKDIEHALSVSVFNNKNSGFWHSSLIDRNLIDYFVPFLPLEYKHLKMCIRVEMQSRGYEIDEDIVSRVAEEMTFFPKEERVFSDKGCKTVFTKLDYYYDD
# Streptavidin (Streptomyces avidinii), sequence (P22629 whole entry, looked up): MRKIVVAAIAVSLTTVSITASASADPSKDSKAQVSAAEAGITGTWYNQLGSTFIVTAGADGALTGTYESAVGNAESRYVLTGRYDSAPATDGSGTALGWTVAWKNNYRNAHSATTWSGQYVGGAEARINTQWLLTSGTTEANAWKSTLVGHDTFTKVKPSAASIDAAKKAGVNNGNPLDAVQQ
# Focal adhesion kinase 1 (Homo sapiens), sequence (Q05397 whole entry, looked up): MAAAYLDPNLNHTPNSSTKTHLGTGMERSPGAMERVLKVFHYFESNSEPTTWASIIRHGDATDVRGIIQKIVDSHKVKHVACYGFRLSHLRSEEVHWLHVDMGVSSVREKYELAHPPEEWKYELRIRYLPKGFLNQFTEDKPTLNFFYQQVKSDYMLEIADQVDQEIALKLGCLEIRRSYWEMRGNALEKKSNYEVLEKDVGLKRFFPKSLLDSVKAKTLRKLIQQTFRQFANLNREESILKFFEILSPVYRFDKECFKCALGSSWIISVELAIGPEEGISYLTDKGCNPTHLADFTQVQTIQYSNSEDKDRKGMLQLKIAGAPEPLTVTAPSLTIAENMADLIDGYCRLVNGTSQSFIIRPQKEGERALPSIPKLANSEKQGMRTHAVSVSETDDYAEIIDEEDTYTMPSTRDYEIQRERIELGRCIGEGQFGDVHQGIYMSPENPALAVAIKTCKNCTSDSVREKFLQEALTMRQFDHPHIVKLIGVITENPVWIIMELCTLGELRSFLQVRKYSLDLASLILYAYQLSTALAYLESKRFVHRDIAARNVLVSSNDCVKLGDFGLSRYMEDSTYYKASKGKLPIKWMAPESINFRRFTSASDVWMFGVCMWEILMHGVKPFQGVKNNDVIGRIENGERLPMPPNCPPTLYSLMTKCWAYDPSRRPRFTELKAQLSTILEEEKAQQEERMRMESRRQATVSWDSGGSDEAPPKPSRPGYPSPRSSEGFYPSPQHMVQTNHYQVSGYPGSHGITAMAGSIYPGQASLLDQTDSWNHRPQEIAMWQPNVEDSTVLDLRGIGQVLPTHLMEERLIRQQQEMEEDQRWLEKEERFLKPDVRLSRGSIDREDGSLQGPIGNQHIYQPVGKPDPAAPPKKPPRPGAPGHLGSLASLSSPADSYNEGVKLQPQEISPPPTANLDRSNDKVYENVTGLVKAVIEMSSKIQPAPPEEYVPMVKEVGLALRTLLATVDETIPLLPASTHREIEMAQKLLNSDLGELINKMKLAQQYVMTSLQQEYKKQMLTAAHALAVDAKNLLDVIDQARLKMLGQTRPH
# Follistatin (Homo sapiens), sequence (P19883 whole entry, looked up): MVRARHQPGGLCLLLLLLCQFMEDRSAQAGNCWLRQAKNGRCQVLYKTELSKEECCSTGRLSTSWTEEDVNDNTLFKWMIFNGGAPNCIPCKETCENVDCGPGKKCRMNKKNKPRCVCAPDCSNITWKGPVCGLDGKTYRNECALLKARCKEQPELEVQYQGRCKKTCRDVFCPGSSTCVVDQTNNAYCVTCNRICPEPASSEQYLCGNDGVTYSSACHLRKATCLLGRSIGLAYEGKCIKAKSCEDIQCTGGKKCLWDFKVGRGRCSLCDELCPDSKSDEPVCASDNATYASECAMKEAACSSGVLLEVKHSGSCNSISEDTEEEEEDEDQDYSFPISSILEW
# Fibroblast growth factor 2 (Homo sapiens), sequence (P09038 whole entry, looked up): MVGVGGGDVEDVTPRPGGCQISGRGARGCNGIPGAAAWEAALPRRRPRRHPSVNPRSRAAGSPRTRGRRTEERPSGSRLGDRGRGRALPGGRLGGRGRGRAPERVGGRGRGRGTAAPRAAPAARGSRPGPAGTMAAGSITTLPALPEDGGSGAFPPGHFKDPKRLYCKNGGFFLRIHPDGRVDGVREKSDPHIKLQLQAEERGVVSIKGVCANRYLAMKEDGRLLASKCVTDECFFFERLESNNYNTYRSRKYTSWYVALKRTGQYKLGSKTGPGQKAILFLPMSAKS
# Luciferin 4-monooxygenase (Photinus pyralis), sequence (P08659 whole entry, looked up): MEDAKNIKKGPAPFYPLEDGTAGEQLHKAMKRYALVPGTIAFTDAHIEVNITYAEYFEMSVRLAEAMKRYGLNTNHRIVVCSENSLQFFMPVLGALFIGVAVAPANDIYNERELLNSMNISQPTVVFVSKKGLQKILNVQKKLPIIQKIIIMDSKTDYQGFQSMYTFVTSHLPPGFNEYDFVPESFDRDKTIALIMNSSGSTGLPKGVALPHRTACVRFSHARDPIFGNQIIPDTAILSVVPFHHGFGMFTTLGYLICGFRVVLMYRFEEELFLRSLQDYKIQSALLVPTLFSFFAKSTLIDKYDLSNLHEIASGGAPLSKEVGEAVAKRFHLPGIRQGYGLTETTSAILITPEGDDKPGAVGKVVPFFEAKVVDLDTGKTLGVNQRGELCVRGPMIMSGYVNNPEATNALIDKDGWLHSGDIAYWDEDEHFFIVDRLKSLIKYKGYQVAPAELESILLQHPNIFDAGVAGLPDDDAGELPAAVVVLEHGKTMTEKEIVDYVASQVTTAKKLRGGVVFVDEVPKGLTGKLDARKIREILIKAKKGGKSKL
SMILES,composite z-score [1],composite z-score [2],composite z-score [3],composite z-score [4],composite z-score [5],composite z-score [6],z-score [7],composite z-score [8],composite z-score [9],z-score [10],composite z-score [11],z-score [12],z-score [13],z-score [14],z-score [15],composite z-score [16],composite z-score [17],composite z-score [18],composite z-score [19],composite z-score [20]
C=CCC(OC(C)=O)[C@@H]1[C@@H](N(Cc2ccc(-c3cccc(C(F)(F)F)c3)o2)C(=O)c2ccc(-c3ccccc3)cc2)c2cc(OCCCO)ccc2N1C(=O)c1ccc2ccccc2n1 (stereo not given in full),0.445,-0.507,0.0509,0.401,0.772,-0.0036,0.404,0.149,-0.0763,0.141 (inactive),-0.0222,0.0285 (inactive),-0.171 (inactive),0.222 (inactive),0.53 (inactive),0.0257,-0.0762,-0.48,-0.0764,0.406
CC[C@H]1C2=C3C(CC[C@H]4C(OCc5ccc(F)cc5C(F)(F)F)OC[C@](C)([C@@H]34)N(C(=O)OC(C)(C)C)C2)C(COC)C1COC (stereo not given in full),-0.0372,0.0144,-0.093,-0.0416,-0.0566,-0.758,0.767,-0.477,0.225,0.303 (inactive),-0.173,0.0724 (inactive),1.02 (inactive),-0.379 (inactive),1.01 (inactive),-0.214,0.029,-0.0927,-0.0476,-1.3
CC(C)N1C(=O)c2ccccc2[C@@H](C(=O)NC2CC2)[C@@H]1c1ccc(CO)cc1,1.89,0.934,-0.361,0.868,1.04,1.08,1.04,0.147,0.22,-0.161 (inactive),0.302,-0.264 (inactive),-0.226 (inactive),0.001 (inactive),-0.3 (inactive),0.381,-0.0059,0.775,0.852,0.531
COc1ccc(NC(=O)O[C@H]2[C@H](OC(=O)Nc3ccccc3)[C@H](OC(=O)Nc3ccccc3)[C@@H](OC)O[C@@H]2CO)cc1,1.65,1.19,0.709,0.284,1.35,1.45,0.732,0.735,0.98,-0.128 (inactive),1.14,-4.38 (inactive),0.643 (inactive),0.204 (inactive),-1.05 (inactive),0.0994,0.398,0.97,1.1,1.44
CCCCC(O)C1C=CC2C(=O)N(c3ccccc3)C(=O)C2N1Nc1ccc(C(C)C)cc1 (stereo not given),0.236,1.22,0.536,1.01,0.967,-0.138,-0.142,0.451,0.394,-1.46 (inactive),0.261,-0.714 (inactive),-0.905 (inactive),1.38 (inactive),0.232 (inactive),0.486,0.341,-0.149,0.214,-0.207
CCCCC=C[C@@H](NC(=O)c1ccc(-c2ccccc2)cc1)c1ccccc1,0.512,1.19,0.416,0.413,-0.107,-0.0601,-0.428,-0.217,0.535,2.01 (inactive),-0.0312,-1.76 (inactive),-0.00961 (inactive),0.197 (inactive),-0.013 (inactive),1.18,0.319,0.58,0.871,-0.181
CCCCCCCCCCC(O)C1C=CC2C(=O)N(C)C(=O)C2N1Nc1ccc([N+](=O)[O-])cc1[N+](=O)[O-] (stereo not given),1.38,1.21,0.851,0.949,0.0686,-0.597,1.68,-0.524,1,0.581 (inactive),0.218,-0.646 (inactive),0.322 (inactive),0.44 (inactive),0.932 (inactive),1.12,0.211,-0.257,0.565,-0.412
COC(=O)c1cn(C[C@@H](Cc2ccccc2)NC(=O)N[C@H](CO)CCc2oc(C(C)=O)c(C(=O)OC)c2C(=O)OC)nn1,1.42,0.533,0.192,0.729,1.02,0.86,0.642,1.17,0.235,-0.373 (inactive),0.173,-0.102 (inactive),0.201 (inactive),1.5 (inactive),-0.981 (inactive),0.304,0.108,0.658,0.268,1.93
CCOC(=O)C1=C[C@@H](c2ccccc2)N(S(=O)(=O)c2ccc(C)cc2)[C@H]1c1ccccc1Cl,0.857,1.17,1.6,0.86,0.761,0.414,1.53,0.838,0.778,0.86 (inactive),0.387,-3.97 (inactive),0.533 (inactive),-0.312 (inactive),0.343 (inactive),1.6,-0.0221,0.888,0.273,0.844
